Results reported in PubChem BioAssay AID1159580 (chemical genetic matrix, 2015).
“And” between values parts separate entries of the source, which are not always exact repeats. Equal entries are not always repeated. Among all 5,500 compounds or so, about 2,000 (36%) were called active. About 18% were inconclusive and are not listed. No stated cut-off is given here; in the data, active means normalized growth mostly below about 0.91 (no sharp cut-off); inconclusive means no clear call, values can overlap the other calls; inactive means mostly above about 0.92. This is one part of the list.

Experiment: chemical genetic growth profiling, strain panel (AID 1159580);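 further: tested at 20 µM; growth read once vehicle control cultures reached saturation at 30 °C; 1 = growth at the plate median or of vehicle wells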
Settings: S. cerevisiae deletion strains, growth OD

Measured: normalized growth

CC(CCc1ccccc1)NC(C)C(O)c1ccc(O)cc1 (stereo not given)
inactive: locus YAL021C, strain ccr4, stronger effect = lower value 0.992 | locus YAL026C, strain drs2, stronger effect = lower value 0.995 | locus YAL030W, strain snc1, stronger effect = lower value 0.999 | locus YAL040C, strain CLN3, stronger effect = lower value 1.01 | locus YBL061C, strain skt5, stronger effect = lower value 0.997 | locus YBR009C, strain hhf1, stronger effect = lower value 1 | locus YBR021W, strain FUR4, stronger effect = lower value 0.997 | locus YBR023C, strain chs3, stronger effect = lower value 1.01 | locus YBR171W, strain sec66, stronger effect = lower value 1.01 | locus YBR229C, strain ROT2, stronger effect = lower value 0.955 | locus YBR231C, strain swc5, stronger effect = lower value 1 | locus YBR279W, strain paf1, stronger effect = lower value 0.995 | locus YCL011C, strain gbp2, stronger effect = lower value 1.01 | locus YCL016C, strain dcc1, stronger effect = lower value 1.01 | locus YCL029C, strain bik1, stronger effect = lower value 0.981 | locus YCL061C, strain MRC1 (second series), stronger effect = lower value 1 | locus YCL061C, strain MRC1, stronger effect = lower value 0.998 | locus YCL069W, strain vba3, stronger effect = lower value 0.998 | locus YCR088W, strain abp1, stronger effect = lower value 1.01 | locus YDL005C, strain med2, stronger effect = lower value 0.999 | locus YDL035C, strain GPR1, stronger effect = lower value 0.977 | locus YDL040C, strain nat1, stronger effect = lower value 1 | locus YDL074C, strain BRE1, stronger effect = lower value 0.953 | locus YDL101C, strain DUN1, stronger effect = lower value 0.978 | locus YDL134C, strain PPH21, stronger effect = lower value 1 | locus YDL185W, strain tfp1, stronger effect = lower value 0.984 | locus YDL192W, strain arf1, stronger effect = lower value 0.992 | locus YDR001C, strain nth1, stronger effect = lower value 0.999 | locus YDR069C, strain doa4, stronger effect = lower value 0.977 | locus YDR101C, strain arx1, stronger effect = lower value 0.998 | locus YDR137W, strain rgp1, stronger effect = lower value 0.989 | locus YDR150W, strain NUM1, stronger effect = lower value 0.984 | locus YDR159W, strain sac3, stronger effect = lower value 0.99 | locus YDR162C, strain NBP2, stronger effect = lower value 0.991 | locus YDR195W, strain ref2 1 | locus YDR297W, strain sur2, stronger effect = lower value 0.993 | locus YDR318W, strain mcm21, stronger effect = lower value 1 | locus YDR334W, strain swr1, stronger effect = lower value 1.01 | locus YDR335W, strain msn5, stronger effect = lower value 0.995 | locus YDR363W, strain ESC2, stronger effect = lower value 0.998 | locus YDR388W, stronger effect = lower value 0.993 | locus YDR392W, strain spt3, stronger effect = lower value 0.963 | locus YDR502C, strain sam2, stronger effect = lower value 1 | locus YEL003W, strain gim4, stronger effect = lower value 0.979 | locus YEL037C, strain rad23, stronger effect = lower value 1 | locus YEL061C, strain CIN8 (second series), stronger effect = lower value 1 | locus YEL061C, strain CIN8, stronger effect = lower value 0.987 | locus YER002W, strain NOP16, stronger effect = lower value 1 | locus YER015W, strain faa2, stronger effect = lower value 0.998 | locus YER016W, strain bim1, stronger effect = lower value 0.999 | locus YER110C, stronger effect = lower value 0.962 | locus YER111C, strain swi4, stronger effect = lower value 0.999 | locus YER155C, strain BEM2 (second series), stronger effect = lower value 1 | locus YER155C, strain BEM2, stronger effect = lower value 0.993 | locus YER167W, strain BCK2, stronger effect = lower value 0.99 | locus YFR010W, strain ubp6, stronger effect = lower value 1 | locus YGL078C, strain dbp3, stronger effect = lower value 0.993 | locus YGL086W, strain mad1, stronger effect = lower value 0.975 | locus YGL167C, strain pmr1, stronger effect = lower value 1 | locus YGL173C, strain kem1, stronger effect = lower value 1.01 | locus YGL227W, strain vid30, stronger effect = lower value 1 | locus YGL240W, strain doc1, stronger effect = lower value 0.993 | locus YGL248W, strain PDE1, stronger effect = lower value 0.97 | locus YGL253W, strain hxk2, stronger effect = lower value 0.997 | locus YGR078C, strain PAC10, stronger effect = lower value 0.981 | locus YGR135W, strain pre9, stronger effect = lower value 0.989 | locus YGR229C, strain SMI1, stronger effect = lower value 0.989 | locus YGR252W, strain gcn5, stronger effect = lower value 0.974 | locus YHR013C, strain ard1, stronger effect = lower value 0.991 | locus YHR027C, strain rpn1, stronger effect = lower value 1.02 | locus YHR030C, strain SLT2, stronger effect = lower value 0.995 and 0.972 | locus YHR079C, strain IRE1 (second series), stronger effect = lower value 1 | locus YHR079C, strain IRE1, stronger effect = lower value 0.959 | locus YHR094C, strain hxt1, stronger effect = lower value 1 | locus YHR129C, strain ARP1, stronger effect = lower value 0.987 | locus YHR142W, strain chs7, stronger effect = lower value 1.01 | locus YHR200W, strain rpn10, stronger effect = lower value 0.997 | locus YIL066C, strain RNR3, stronger effect = lower value 0.988 | locus YIL073C, strain SPO22, stronger effect = lower value 0.979 | locus YIL125W, strain kgd1, stronger effect = lower value 0.989 | locus YIR030C, strain dcg1, stronger effect = lower value 0.983 | locus YJL092W, strain hpr5, stronger effect = lower value 1.01 | locus YJL095W, strain BCK1 (second series), stronger effect = lower value 1.02 | locus YJL095W, strain BCK1, stronger effect = lower value 0.981 and 0.985 | locus YJL115W, strain asf1, stronger effect = lower value 1.01 | locus YJL129C, strain trk1, stronger effect = lower value 0.98 | locus YJL134W, strain LCB3, stronger effect = lower value 0.993 | locus YJL154C, strain vps35, stronger effect = lower value 0.996 | locus YJL164C, strain tpk1, stronger effect = lower value 0.992 | locus YJL166W, strain qcr8, stronger effect = lower value 1 | locus YJL168C, strain set2, stronger effect = lower value 0.991 | locus YJL187C, strain SWE1 (second series), stronger effect = lower value 0.982 | locus YJL187C, strain SWE1, stronger effect = lower value 1 | locus YJR043C, strain POL32, stronger effect = lower value 1 | locus YJR066W, strain TOR1, stronger effect = lower value 0.925
